In PubChem BioAssay AID624330 (Southern Research Specialized Biocontainment Screening …, 2012) one finds inhibition data, which are given here for 30 molecules.

Out of some 340,000 compounds screened, about 2,100 (0.62%) were called active.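 The calls were made as follows: active = first-screen hits whose inhibition reached a set limit at any dose in the follow-up dose series; inconclusive = inhibition above the set first-screen limit but never retested; inactive = the rest.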 Only a sample is shown. Entries with a potency or affinity are not part of this list.

The target of this experiment is Rac GTPase-activating protein 1 (Homo sapiens) (UniProt Q9H0H5). Put plainly: MgcRacGAP GTPase-activating activity inhibitors, confirmation, biochemical, ADP Hunter fluorescence, primary and confirmatory (AID 624330).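 Also: fluorescence reports GDP produced by GAP-driven GTP hydrolysis.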 The settings on record: MgcRacGAP-stimulated Rac1 GTP hydrolysis, at 30 µM, stronger effect = higher value, GST-tagged Rac1 F28L mutant substrate.
Sequence of Rac GTPase-activating protein 1 (Homo sapiens) (Q9H0H5 whole entry, looked up): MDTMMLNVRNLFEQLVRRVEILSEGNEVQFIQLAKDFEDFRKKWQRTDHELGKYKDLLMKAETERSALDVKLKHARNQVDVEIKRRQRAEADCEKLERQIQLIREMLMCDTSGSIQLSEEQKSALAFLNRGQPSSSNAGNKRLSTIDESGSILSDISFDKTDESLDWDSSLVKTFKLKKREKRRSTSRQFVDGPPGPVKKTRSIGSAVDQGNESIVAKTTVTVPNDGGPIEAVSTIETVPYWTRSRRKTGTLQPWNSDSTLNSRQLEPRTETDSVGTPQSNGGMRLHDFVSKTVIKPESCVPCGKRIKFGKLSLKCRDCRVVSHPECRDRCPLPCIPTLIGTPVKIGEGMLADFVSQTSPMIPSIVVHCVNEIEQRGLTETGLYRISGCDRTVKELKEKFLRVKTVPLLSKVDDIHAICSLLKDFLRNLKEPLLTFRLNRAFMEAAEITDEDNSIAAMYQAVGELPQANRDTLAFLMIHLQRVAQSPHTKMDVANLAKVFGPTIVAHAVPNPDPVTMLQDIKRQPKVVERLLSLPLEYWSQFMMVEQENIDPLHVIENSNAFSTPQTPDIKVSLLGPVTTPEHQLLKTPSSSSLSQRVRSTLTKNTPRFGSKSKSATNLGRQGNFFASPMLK
`CCOc1ccc(N(C(C)C(=O)Nc2ccc(OC)cc2)S(C)(=O)=O)cc1` (stereo not given): the inhibition is 9.57% (inactive). For `Cc1ccc(NC(=O)COC(=O)c2cc(Cl)ccc2[N+](=O)[O-])cc1` the value was 9% (inactive). Regarding `O=C(c1c(O)cc(O)cc1O)C1c2c(cc(O)c3c2O[C@H](c2ccc(O)cc2)[C@@H](O)C3)OC1c1ccc(O)cc1` (stereo not given in full), the inhibition was 12.8% (inactive).

Consider `O=C1c2c(O)cc(O)cc2O[C@H](c2ccc(O)c(O)c2)[C@H]1O`, for which the inhibition is 13.3% (inactive).

As to `COc1cc2c3c([nH]c2cc1F)C(=O)NCC3`, the inhibition was 9.04% (inactive).

With `O=[N+]([O-])c1cccc(CSc2nc3ccccc3[nH]2)c1`, the inhibition was 3.52% (inactive). In the case of `CCN(CC(=O)Nc1cc(Cl)ccc1C)C(=O)COc1ccccc1F`, the inhibition is -0.45% (inactive). For `C(=N\n1cnnc1)/c1ccc(N2CCOCC2)cc1`, the inhibition was 8.48% (inactive).

Turning to `CCOc1ccc(/C=N/Nc2ccccn2)cc1OC`, the inhibition is 6.25% (inactive). As for `Cc1ccc(N/N=C/c2ccc(N3CCOCC3)cc2)cc1C`, the figure is 24.2% (inactive); as for `COc1cc(/C=N/Nc2ccccn2)ccc1OCC(C)C`, 1.63% (inactive).

In the case of `CCCOc1ccc(/C=N/Nc2ccccn2)cc1OC`, the inhibition is 13.1% (inactive). For `C=CCOc1ccc(/C=N/Nc2ccccn2)cc1OC` the value was 9.55% (inactive); for `Clc1ccc(/C=N/Nc2ccccn2)cc1`, 11.1% (inactive).

In the case of `Brc1ccc(/C=N/Nc2ccccn2)cc1`, the inhibition is 10.9% (inactive).

For the molecule `COc1ccccc1-c1nnc(SC)n1C`, the inhibition was 7.84% (inactive). For `CC(=O)N1N=C(c2ccccc2)CC1c1ccc2c(c1)OCO2` (stereo not given), the inhibition was 13.6% (inactive).

As to `CC(C)(C)OC(=O)C[C@H]1C/C=C\C[C@@H](CC(=O)NCCO)C(=O)N[C@H](Cc2ccccc2)COC1=O`, the inhibition is 5.95% (inactive). As for `CC1Cc2ccccc2N1S(=O)(=O)c1cnc(Cl)c(Cl)c1` (stereo not given), the figure is 6.78% (inactive); as for `O=S(=O)(NCC(c1ccc2c(c1)OCO2)N1CCOCC1)c1ccccc1` (stereo not given), 4.31% (inactive); as for `O=C(CCCC1=NS(=O)(=O)c2ccccc2N1)NCCc1ccc(Cl)cc1`, 12.4% (inactive). Consider `CN(C1CCCCC1)S(=O)(=O)c1ccc(=S)[nH]c1`, for which the inhibition was 16.8% (inactive). For `Cc1cccc(COCC(Cc2ccccc2)N2CCN(C(=O)c3cc(Cl)cc(Cl)c3)CCC2=O)c1` (stereo not given) the value was 10.4% (inactive); for `Cc1noc(C)c1COc1ccc(C(=O)N2CCN(c3ccccc3O)CC2)cc1`, -2.07% (inactive). For `O=C(Nc1nc2ccc(F)cc2s1)C1CC(=O)N(c2ccc3c(c2)OCCO3)C1` (stereo not given) the value was 3.42% (inactive); for `CC(C)(C)c1ccc(NC(=O)COC(=O)C2CCCC2)cc1`, 6% (inactive). As for `O=C(N/N=C/c1ccc(N2CCOCC2)cc1)c1ccccn1`, the figure is 3.4% (inactive). `COc1cc(/C=N/Nc2ncnc3sc4c(c23)CCC4)ccc1O`: the inhibition is 6.14% (inactive). In the case of `COc1ccc(/C=N/Nc2ncnc3sc4c(c23)CCCC4)cc1OC`, the inhibition was 2.22% (inactive). Consider `C(=N\Nc1ccccc1)/c1ccc(N2CCOCC2)cc1`, for which the inhibition is 11% (inactive).
